Reference: PubChem BioAssay AID504861 (Broad Institute, 2011)
The whole screen tested about 1,200 compounds, of which about 290 (24%) were called active. Roughly 3% stayed inconclusive and do not appear here.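 The calls were made as follows: active = compounds lowering cell viability signal with fitted half-maximal concentration at most ten times their highest tested concentration; inconclusive = flat fit with 30 to 70% signal loss, or poor fit; inactive = the rest.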 Only a sample is shown. Entries with a potency or affinity are not part of this list.

Test: cytotoxicity in HEK293T cells – cell-based, CellTiter-Glo luminescence, cherry-picks, cytotoxicity control for LMP1 NF-kB inhibitor project, dose response (AID 504861)
Conditions: HEK293T viability, CellTiter-Glo ATP luminescence, 48 h; series mostly up to 26 µM; activity change, negative = cytotoxicity: at the top concentration

Row | SMILES | activity change, negative = cytotoxicity
1 | CCn1c2ccccc2c2cc(/C=N/NC(=O)c3ccncc3)ccc21 | 10.8% (inactive)
2 | COc1ccc(CCNC(=O)c2nnn(-c3ccc4c(c3)OCCO4)c2N)cc1OC | -3.16% (inactive)
3 | CNS(=O)(=O)c1cccc(C(=O)OCC(=O)c2ccc3c(c2)OCCO3)c1 | 4.41% (inactive)
4 | O=C(c1noc2c1CCCC2)N1CCCCC1 | 2.78% (inactive)
5 | CC[C@H]1OC(=O)[C@H](C)[C@@H](O[C@H]2C[C@@](C)(OC)[C@@H](O)[C@H](C)O2)[C@H](C)[C@@H](O[C@@H]2O[C@H](C)C[C@H](N(C)C)[C@H]2O)[C@](C)(O)C[C@@H](C)C(=NOCOCCOC)[C@H](C)[C@@H](O)[C@]1(C)O | 1.19% (inactive)
6 | COc1cc2c(cc1OC)-c1cc(Nc3ccc4c(c3)OCCO4)nc(=O)n1CC2 | 35.8% (inactive)
7 | Cc1nc2ncccn2c1-c1csc(Nc2ccccc2)n1 | 3.33% (inactive)
8 | CCOC(=O)C1=C(C)NC(C)=C(C(=O)OCC)C1c1cn(-c2ccccc2)nc1-c1ccco1 | 9.17% (inactive)
9 | COCCn1c(SCCN2CCOCC2)nc2c1c(=O)[nH]c(=O)n2C | -5.1% (inactive)
10 | Cc1cccc(NC(=O)c2cnc3ccccn3c2=O)c1 | 11.3% (inactive)
11 | CC(C)c1nnc(NC(=O)c2ccc(N3C(=O)CCC3=O)cc2)s1 | 9.62% (inactive)
12 | COc1ccc(-n2c(SCC(=O)Nc3cc(C)on3)nc3c(c2=O)SCC3)cc1 | 6.53% (inactive)
13 | COc1ccc(/C=N/N=C/c2ccc(OC)c(OC)c2)cc1OC | 13.3% (inactive)
14 | COc1cc(/C=C2/SC(=S)N(Cc3ccccc3)C2=O)ccc1OCC(=O)O | 1.52% (inactive)
15 | CCOCCCn1c(=S)[nH]c2ncccc2c1=O | 21.6% (inactive)
16 | O=c1c2c(nc3c(-c4ccc(Cl)cc4)c[nH]n13)CCCC2 | -9.92% (inactive)
17 | CC(=NNC(=S)N1CCCCCC1)c1cccc2cccnc12 | -5.32% (inactive)
18 | CC1=C(CC(=O)O)c2cc(F)ccc2C1=Cc1ccc(S(C)(=O)=O)cc1 | 0.041% (inactive)
19 | COc1ccc(OC)c(CCNC(=O)CCn2nc(C)c3c(C)n(-c4ccccc4)nc3c2=O)c1 | 3.9% (inactive)
20 | COCCn1c(C)cc(C(=O)COC(=O)C23CC4CC(CC(O)(C4)C2)C3)c1C | 3.31% (inactive)
21 | CC1CCc2nc(N)c(C#N)c(-c3cccnc3)c2C1 (centres undefined) | -2.74% (inactive)
22 | N#CCN(N=Nc1ccccc1)c1ccccc1 | -6.12% (inactive)
23 | CC(NC(=O)CCOc1ccccc1)c1ccccc1 (centres undefined) | 1.19% (inactive)
24 | C[C@@H](OC(=O)c1[nH]cnc1C(=O)N1CCc2ccccc2C1)c1ccccc1 | -0.366% (inactive)
25 | COc1cccc(-c2nnc(NC(=O)c3ccc(S(=O)(=O)N(CC(C)C)CC(C)C)cc3)o2)c1 | 1.48% (inactive)
26 | CCn1c2ccccc2c2cc(/C=N/n3cnnc3)ccc21 | -7.83% (inactive)

Row | SMILES | activity change, negative = cytotoxicity
27 | C=CC[N+](C)(C)C/C(Cl)=C(\Cl)c1ccccc1 | 7.76% (inactive)
28 | O=[N+]([O-])c1ccc(Cl)c(S(=O)(=O)NCC2CCCO2)c1 (centres undefined) | 6.06% (inactive)
29 | c1ccc2c(-c3ccncc3)c[nH]c2c1 | -0.974% (inactive)
30 | COc1cc(/C=N/NC(=O)c2cc(C34CC5CC(CC(C5)C3)C4)[nH]n2)ccc1O | 3.92% (inactive)
31 | Cc1ccccc1CC(=O)NCc1cccnc1 | -5.15% (inactive)
32 | CCn1c2ccccc2c2cc(/C=N/NC(=O)c3cc(O)cc(O)c3)ccc21 | -8.8% (inactive)
33 | Oc1ccccc1C=NN=Cc1c(O)ccc2ccccc12 | 3.24% (inactive)
34 | c1nc(NCc2ccc3c(c2)OCO3)c2cc(-c3ccoc3)ccc2n1 | -11.3% (inactive)
35 | Oc1c(N=NC(=S)Nc2ccccc2F)c2ccccc2n1Cc1ccccc1F | 12% (inactive)
36 | CCS(=O)(=O)c1nnnn1-c1ccccc1S(C)(=O)=O | -0.286% (inactive)
37 | O=C1c2ccccc2C(=O)c2cc(N3CCCCC3)ccc21 | -5.57% (inactive)
38 | CC(C)c1cc(NC(=O)c2ccccc2)cc(C(C)C)c1O | 3.11% (inactive)
39 | O=C(NC(c1ccc(Cl)cc1)c1cc(Cl)c2cccnc2c1O)c1cccnc1 (centres undefined) | 15.2% (inactive)
40 | Nc1cc2ccncc2c2ccccc12 | -17.4% (inactive)
41 | CC1=C(C)C(OCCCl)N(c2cc(O)c(Cl)cc2F)C1=O (centres undefined) | 11.4% (inactive)
42 | Cc1ccc(N2CCCCn3c2nc2c3c(=O)n(CC(=O)O)c(=O)n2C)cc1 | 5.91% (inactive)
43 | Nc1ncnc(N2CCc3ccccc32)c1[N+](=O)[O-] | 5.71% (inactive)
44 | COc1ccc(-c2cc3c(=O)n(CC(=O)NCCCN4CCN(Cc5ccccc5)CC4)ncn3n2)cc1 | -1.47% (inactive)
45 | Cc1ccccc1C(=O)N1CCN(c2ccc(NC(=O)c3cccs3)cc2)CC1 | 12.1% (inactive)
46 | COc1nc(Nc2nc3ccccc3c(=O)[nH]2)nc2ccc(C)cc12 | 6.13% (inactive)
47 | COc1ccc2cc3c(N)nn(C(=O)c4ccccc4[N+](=O)[O-])c3nc2c1 | -10.9% (inactive)
48 | O=C(O)c1c2c(nc3ccccc13)/C(=C/c1ccc(O)cc1)CC2 | 11.7% (inactive)
49 | Cc1nn(CCCC(=O)Nc2cccnc2Cl)c(C)c1[N+](=O)[O-] | 1.66% (inactive)
50 | COCCN1Cc2cccc(C(=O)N3CCN(c4cc(C)ccc4C)CC3)c2C1=O | -7.98% (inactive)
51 | CCOC(=O)[C@H]1[C@H]2COc3ccc(OC)cc3[C@@H]2N2C(=O)CN(C)C(=O)[C@@]12C | 0.991% (inactive)
52 | CCn1nc(C(=O)Nc2nc(-c3ccccn3)cs2)c2ccccc2c1=O | 5.64% (inactive)

Row | SMILES | activity change, negative = cytotoxicity
53 | O=C(CN1C(=O)c2ccccc2S1(=O)=O)c1ccccc1 | 16.5% (inactive)
54 | COc1cc(C2NC(=O)NC(C)=C2C(=O)OC2CCCC(C)C2)cc(Br)c1O (centres undefined) | 1.98% (inactive)
55 | O=C(c1ccco1)N1CCN(S(=O)(=O)/C=C/c2ccccc2)CC1 | -2.25% (inactive)
56 | CCCN(CCC)S(=O)(=O)c1ccc(C(=O)Nc2nnc(-c3cc(OC)cc(OC)c3)o2)cc1 | 2.24% (inactive)
57 | COc1cc(/C=N/NC(=S)Nc2cccc(C(=O)O)c2)ccc1O | 13.6% (inactive)
58 | S=C(N/N=C/c1ccc2ncccc2c1)Nc1cccnc1 | 0.537% (inactive)
59 | COc1ccc(CNC(=O)N2[C@H]3CC[C@@H]2C=C(c2ccc(F)cc2OCc2ccccc2)C3)cc1OC | 8.66% (inactive)
60 | CCOc1cccc(CNc2nnnn2C)c1 | -0.593% (inactive)
61 | Cn1c(=O)[nH]c(=O)c2c1nc(CN1CCOCC1)n2CCCc1ccccc1 | 2.77% (inactive)
62 | O=C(c1ccc(C#CC2(O)CCCCC2)cc1)N1CCN(C(c2ccccc2)c2ccccc2)CC1 | 3.71% (inactive)
63 | CN(CC(=O)Nc1cccnc1)S(=O)(=O)c1ccc(Br)cc1 | 21.2% (inactive)
64 | CC1CCN(c2ccc(-c3ccc(NC(=O)C(F)(F)F)cc3)nn2)CC1 | 7.11% (inactive)
65 | Cc1ccc(-c2cc(N)n3nc(-c4ccc(C)cc4)cc3n2)cc1 | 10.3% (inactive)
66 | COc1ccc(S(=O)(=O)NC(CC(=O)NCc2ccco2)C(C)C)cc1 (centres undefined) | 7.05% (inactive)
67 | CC(=O)Nc1ccc(S(=O)(=O)N2CCCC2)cc1 | 10% (inactive)
68 | CC(=O)Nc1nc(C)c(-c2csc(Nc3cccc([N+](=O)[O-])c3)n2)s1 | -0.558% (inactive)
69 | Nc1ccn([C@@H]2O[C@H](CO)[C@@H](O)C2O)c(=O)n1 (some centres undefined) | 1.52% (inactive)
70 | CCOC(=O)N1CCN(C(=O)C2CCC(=O)N(Cc3ccccc3OC)C2)CC1 (centres undefined) | 4.09% (inactive)
71 | Cc1csc(NC(=O)c2ccc(N3CCCC3=O)cc2)n1 | -6.07% (inactive)
72 | COc1ccc(/C=C2\SC(=O)N(CCCC(=O)Nc3ccc(C(=O)O)cc3)C2=O)cc1 | 1.35% (inactive)
73 | O=C1/C(=C/c2ccncc2)SC(=S)N1Cc1ccccc1 | 3.49% (inactive)
74 | COc1ccccc1NC(=O)CC(c1ccc(OC(C)C)cc1)c1ccccc1OC (centres undefined) | 3.18% (inactive)
75 | Brc1ccc(-c2csc(N3CCCCCC3)n2)cc1 | 14.6% (inactive)
76 | CC(C)(O)C#Cc1ccc([C@@H]2C[C@H]3CN(c4ccccc4)C(=O)[C@]34CCCN24)s1 | -8.23% (inactive)
77 | CN(C1CCCCC1)S(=O)(=O)c1ccc(C(=O)N2CCN(c3nc4ccccc4s3)CC2)cc1 | 3.38% (inactive)
78 | Cc1cccc(NC(=S)N=Nc2c(O)n(C)c3ccc(S(=O)(=O)N4CCOCC4)cc23)c1 | 8.1% (inactive)

Row | SMILES | activity change, negative = cytotoxicity
79 | CC(CCc1ccco1)N(C)S(=O)(=O)c1csc(C(N)=O)c1 (centres undefined) | 3.06% (inactive)
80 | CCC(=O)NC(c1ccc(C)cc1)c1cc(Cl)c2cccnc2c1O (centres undefined) | 4.72% (inactive)
81 | O=C(Nc1ccncc1)OCc1ccccc1 | -5.71% (inactive)
82 | CS(=O)(=O)N(CC(=O)Nc1ccc(F)cc1F)C1CCCCC1 | 7.69% (inactive)
83 | COc1ccc(-c2cc3nc4n(c(=O)c3s2)CCC4)cc1 | -0.959% (inactive)
84 | O=C(N/N=C(/CC(=O)c1cccs1)C(F)(F)F)c1ccc(O)cc1 | 13.8% (inactive)
85 | CC(C)(C)c1ccc(C(=O)N2CCC(=O)N(C(CO)Cc3ccccc3)CC2)cc1 (centres undefined) | 1.74% (inactive)
86 | COc1ccc(-n2c(C)c(C(C)=O)c3cc(OC(C)=O)ccc32)cc1 | -3.31% (inactive)
87 | O=c1nc(N/N=C/C=C/c2ccccc2)cn[nH]1 | 13.1% (inactive)
88 | COc1ccc2cc3c(N)nn(C(=O)c4cccc([N+](=O)[O-])c4)c3nc2c1 | 8.36% (inactive)
89 | CCCc1cc(=O)[nH]c(SCC(=O)NC2CCCCC2)n1 | 0.135% (inactive)
90 | O=Cc1cc(OCc2ccccc2)ccc1[B-](F)(F)F | 17.3% (inactive)
91 | C[C@@H]1CN([C@@H](C)CO)S(=O)(=O)c2ccc(/C=C/c3ccccc3)cc2O[C@@H]1CN(C)Cc1ccc(C(=O)O)cc1 | -12.6% (inactive)
92 | c1csc(CNc2ncnc3ccc(-c4ccoc4)cc23)c1 | -9.02% (inactive)
93 | CC(=O)OCC(=O)[C@@]1(O)CC[C@H]2[C@@H]3CCC4=CC(=O)CC[C@]4(C)[C@H]3[C@@H](O)C[C@@]21C | 1.32% (inactive)
94 | O=C(NCCc1ccccc1)c1ccccc1Cl | 5.61% (inactive)
95 | COc1ccccc1-c1nnc(Sc2nc([N+](=O)[O-])nn2C)o1 | -10.5% (inactive)
96 | Cc1ccc(NC(=O)/C=N/OCC(=O)NCc2ccccc2Cl)cc1 | 4.14% (inactive)
97 | CSc1ccccc1C(=O)N1CCC2(CC1)CC(=O)c1ccccc1O2 | -2.08% (inactive)
98 | CSc1nc(N)nc(SCC(=O)C23CC4CC(CC(C4)C2)C3)c1C#N | -8.4% (inactive)
99 | COc1cc2c(=O)n(CC3CCCO3)c(=O)n(CC(=O)Nc3cccc(Cl)c3)c2cc1OC (centres undefined) | 4.18% (inactive)
100 | O=[N+]([O-])c1ccc(/C=N/Nc2cc(Cl)nc(-c3ccccc3)n2)cc1 | 3.89% (inactive)
101 | Cc1nn(C(C)(C)C)c(C)c1/C=N/OC(=O)Nc1ccc(Cl)c(Cl)c1 | 7.48% (inactive)
102 | COc1ccc(-c2csc3ncnc(NCCN4CCOCC4)c23)cc1 | 7.69% (inactive)
103 | COc1ccc2cc(-c3cc(C(=O)OCC(=O)NC4CCS(=O)(=O)C4)c4ccccc4n3)ccc2c1 (centres undefined) | -0.211% (inactive)
104 | CCOc1ccc(-c2cc(C(=O)N/N=C/c3ccc(O)cc3)c3ccccc3n2)cc1 | -1.88% (inactive)
